IL-1B inflam inh = inflammasome signaling inhibition, IL-1 beta readout; 360,000 tested, 4.7% active; AID 743279; THP-1 LPS/ATP IL-1B secretion, AlphaLISA, 16 h; hits give low values; activity change, % at 57.5 µM; in the data active = activity change below about -50%; inconclusive = mostly about -30% to -49%
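THP-1 cells pretreated 1 hr with compounds (up to 57.5 uM final), then stimulated with LPS (250 ng/mL final) plus ATP (1.25 mM final); secreted IL-1B measured by AlphaLISA after 16 hr, decreased signal indicating inhibition.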
DT40 TDP1 CPT = DT40-hTDP1 cell growth loss with CPT. chicken DT40 Tdp1-/-;hTDP1 cells + 20 nM CPT, ATP luminescence, 48 h. Potency, µM (doses to about 46.2 µM), inactives show at the highest dose activity change, negative = growth inhibition, actives largely listed as inhibitors. 420,000 tested, 12% active; note: potency is the fitted concentration of half-maximal effect; nearly all actives have a fitted effect of over 55% in size
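Chicken DT40 Tdp1-/- cells stably complemented with human TDP1 were seeded at 400 cells/well in medium containing 20 nM camptothecin, exposed to pin-transferred compounds, and grown at 37 °C for at least 48 hr. Viability was read as ATP luminescence.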
RORg inh = inhibitors of mouse ROR gamma transcriptional activity; P51450; Drosophila S2 Gal4-RORgamma UAS-luciferase reporter, 20 h; Potency, µM (titrated, usually from 53.6 µM), inactives show at the top dose activity change, negative = inhibition, hits mostly inhibitors; 310,000 tested, 5.4% active; note: potency is the fitted concentration of half-maximal effect; nearly all actives have a fitted effect of over 60% in size
Target sequence (P51450 whole entry, looked up, the tested form may be a part): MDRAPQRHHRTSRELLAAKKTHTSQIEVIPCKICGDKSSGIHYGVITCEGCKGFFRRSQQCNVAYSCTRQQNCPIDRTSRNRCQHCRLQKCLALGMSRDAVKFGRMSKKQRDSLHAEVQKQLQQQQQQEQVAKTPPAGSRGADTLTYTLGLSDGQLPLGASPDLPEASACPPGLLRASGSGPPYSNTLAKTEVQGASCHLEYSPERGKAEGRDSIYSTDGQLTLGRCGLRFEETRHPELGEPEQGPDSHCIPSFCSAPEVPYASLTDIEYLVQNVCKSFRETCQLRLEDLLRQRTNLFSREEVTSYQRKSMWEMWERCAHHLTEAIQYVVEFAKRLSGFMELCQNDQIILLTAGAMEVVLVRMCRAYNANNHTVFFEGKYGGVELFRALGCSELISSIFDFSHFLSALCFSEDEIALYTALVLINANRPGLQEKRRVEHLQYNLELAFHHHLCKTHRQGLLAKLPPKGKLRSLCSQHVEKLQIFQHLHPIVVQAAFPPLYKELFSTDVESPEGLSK
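Luciferase reporter read in Schneider cells carrying Gal4-RORγ (mouse) and UAS-Photinus luciferase; cells given compound 1 h before 700 uM copper sulfate induction, then incubated 20 h at ambient temperature.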
LDHA inh = LDHA (human) enzyme inhibition. P00338. purified LDHA, NADH/diaphorase-resazurin fluorescence; hits give low values. activity change, % (values are at about 110 or 230 µM). 480,000 tested, 0.15% active. AID 1347041; in the data active = activity change below about -30%; inconclusive = mostly about -25% to -30%;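 note: plate controls were DMSO wells for no effect and wells without enzyme for full effect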
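Human LDH5 (2 nM) was incubated with 0.06 mM NADH and 0.2 mM pyruvate for 5 min at room temperature in Tris pH 7.4. Remaining NADH was coupled through diaphorase/resazurin, and resorufin fluorescence was read at 0 and 20 min.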
DT40 TDP1 no CPT = qHTS for Inhibitors of human tyrosyl-DNA phosphodiesterase 1 (TDP1): qHTS in cells in absence of CPT. Potency, µM (series often up to 46.2 µM), for the others: top-dose activity change, negative = growth inhibition, usual class: inhibitors. DT40 Tdp1-/- hTDP1 cells, no CPT, ATP luminescence, 48 h. 420,000 tested, 15% active. AID 686978, 2013; note: potency is the fitted concentration of half-maximal effect; nearly all actives have a fitted effect of over 55% in size
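Growth kinetics read by CellTiter-Glo luminescence after ≥48 hr at 37 °C. Cells: DT40 Tdp1-/- stably carrying human TDP1, 400 per well, compound exposure in the absence of CPT (DMSO vehicle).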
Gal4-VP16 FLuc = counter-screen for ROR gamma inhibitors: Gal4-VP16 reporter; Drosophila S2 Gal4-VP16 UAS-luciferase, luminescence, 20 h; Potency, µM (titrated, usually from 53.6 µM), without a hit: at the top dose activity, negative = inhibition, hits mostly inhibitors; 310,000 tested, 3.5% active; AID 2546;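 note: Gal4-VP16 expression switched on by copper sulfate through the metallothionein promoter; potency is the fitted concentration of half-maximal effect; nearly all actives have a fitted effect of over 50% in size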
Numbers without * were called inactive; ? = inconclusive; . = no result shown; [ ] = remark or other dose. Hits are enriched below; roughly 18% of the tested compounds scored in any of these assays. Unless noted, calls come from the whole dose curve; as a rule, active = well fitted curve in the direction sought with a large enough effect; inconclusive = small, poorly fitted or top-dose-only effect, or another doubt; inactive = no such curve, though single readings can be large; an effect the other way counts as inactive or inconclusive. Unless noted, % is set by controls: 0 for no effect and ±100 for the full control effect.

SMILES | IL-1B inflam inh | DT40 TDP1 CPT | RORg inh | LDHA inh | DT40 TDP1 no CPT | Gal4-VP16 FLuc
COc1ccc(C2c3[nH]c4ccccc4c3CCN2CCCn2cccn2)c(C)c1C (configuration not stated) | -21 | 12µM* | -6% | -3 | 13µM* | 12%
NC(=O)c1nsc(C(=O)N(c2ccc(F)cc2)C(C(=O)NC2CCCC2)c2ccncc2)c1N (configuration not stated) | 2 | 1% | 5% | -2 | -12% | -14%
COc1ccccc1C1CCN(Cc2cccc3ccccc23)CC1 | 10 | ? | 30% | 0 | 16µM* | -1%
CCc1nc2c(OCCC3CCCCC3)cccn2c1N(C=O)Cc1ccccc1 | -26 | 16µM* | . | -7 | ? | .
O=C1OC(C(=O)Nc2cnc3ccccc3c2)Cc2ccccc21 (configuration not stated) | . | . | . | 9 | . | .
COc1ccc2nc(NC(=O)c3cc(-c4ccc(C)cc4)on3)sc2c1 | . | . | . | 16 | . | .
CN(C)c1cccc(C(=O)NNC(=O)c2ccc(CSc3ccc(Cl)cc3)cc2)c1 | . | . | . | 3 | . | .
COc1ccc(NC(=S)Nc2ccc3nc(C)c(C)nc3c2)cc1 | 38 | -16% | 11µM* | 5 | -25% | -3%
COc1ccc(CCNC(=O)Cc2c(C)c3cc4c(C(C)(C)C)coc4c(C)c3oc2=O)cc1OC | . | 6.5µM* | . | -4 | 8.2µM* | .
Cc1oc2cc3oc(=O)c(CCC(=O)NCCN4CCOCC4)c(C)c3cc2c1C | ? | 21µM* | -4% | 2 | ? | -4%
CSc1ccccc1NC(=O)c1cc(F)c(F)cc1Cl | . | . | . | 11 | . | .
CCOC(=O)C1CCN([C@H]2CS(=O)(=O)C[C@@H]2S(=O)(=O)c2ccc(OCC)cc2)CC1 | . | . | . | -7 | . | .
CCOC(=O)c1sc2nc(C)nc(N3CCCCC3C)c2c1C (configuration not stated) | 30 | ? | -10% | 3 | ? | 4%
CCCNC(=S)N1CCN(c2nc(C)nc3sc4c(c23)CCCC4)CC1 | -74* | ? | ? | -11 | ? | -12%
CC(=O)N1CCC(NC(=O)Cc2nc(-c3ccccc3)oc2C)CC1 | . | . | . | 2 | . | .
COc1ccccc1CN1CCOc2ccc(CN3CCC(Oc4cccnc4)CC3)cc2C1 | . | -2%[9.04 µM] | . | . | ? | .
O=c1[nH]c(CN2CCN(c3ccccc3)CC2)nc2scc(-c3ccccc3)c12 | 0 | 13µM* | ? | -7 | 5.2µM* | -14%
Cn1c(=O)n(C)c2cc(NS(=O)(=O)c3ccccc3)ccc21 | -8 | ? | -13% | -1 | -6% | 19%
Cn1c(=O)c2c(nc(NCCc3ccccc3)n2Cc2ccccc2Cl)n(C)c1=O | . | . | . | -2 | . | .
CCOc1cccc2sc(NC(=O)c3ccc(S(=O)(=O)N4CCCCC4)cc3)nc12 | . | ? | . | -1 | -6% | .
CSC1=N/C(=C\c2ccc(OC(C)=O)cc2)C(=O)S1 | . | . | . | 5 | . | .
CN(C)c1cc(C(F)(F)F)nc(-c2ccccn2)n1 | -4 | -16% | ? | -3 | -18% | ?
COc1ccc(N(C)C(=O)Cn2cc(S(=O)(=O)N3CCN(c4ccccc4F)CC3)c3ccccc3c2=O)c(OC)c1 | . | -28% | . | 1 | 23µM* | .
O=C(NCCNC(=O)c1cc2ccccc2[nH]1)C(=O)Nc1ccccc1 | . | . | . | -8 | . | .
CCN1CCN(CCNC(=O)c2ccc(/C=C3/Sc4ccccc4N(Cc4ccccc4C)C3=O)cc2)CC1 | 23 | ? | ? | -6 | ? | 18µM*
SMILES | IL-1B inflam inh | DT40 TDP1 CPT | RORg inh | LDHA inh | DT40 TDP1 no CPT | Gal4-VP16 FLuc
Cc1cc(Cl)ccc1OCC(=O)NCCCN1CCOCC1 | 3 | -4% | ? | -4 | -9% | 2%
O=C(COc1coc(CN2CCSCC2)cc1=O)NCc1ccccc1Cl | . | . | . | -6 | . | .
CCc1ccc(NC(=O)C2=C(C)C(=O)OC23CCCCC3)cc1 | . | 16µM* | . | 1 | 16µM* | .
C[C@@H]1CCCCO[C@@H](CN(C)C(=O)Nc2ccccc2)[C@@H](C)CN([C@H](C)CO)C(=O)c2cc(N(C)C)ccc2O1 | 20 | -26% | . | 5 | ? | .
CC1CCN(CCn2c(=S)[nH]c3cc4c(cc3c2=O)OCO4)CC1 | 9 | -1% | -20% | -3 | 6% | 6%
OC(c1ccc(Cl)c(F)c1)c1ncc(-c2cccc(C(F)(F)F)c2)[nH]1 (configuration not stated) | 0 | ? | . | -3 | 23µM* | .
Cc1cc(C(=O)NCCCN2CCCCCC2=O)c2ccc(F)cc2n1 | . | . | . | 10 | . | .
c1ccc(C(c2ccccc2)N2CCN(C(c3ccccn3)c3nnnn3C3CCCC3)CC2)cc1 (configuration not stated) | -7 | 2% | 2% | -7 | -7% | 4%
COC(=O)c1c(NC(=O)c2nc3ccccc3s2)sc2c1CCN(C(C)=O)C2 | ? | 7.3µM* | 36% | -1 | 6.5µM* | -2%
CNC(=O)CSc1nc(NC2CC2)c2ccccc2n1 | . | . | . | -19 | . | .
COCCn1c(C(=O)N2CCCC2)cc2c1C[C@H]1CN(C(=O)c3ccccc3)[C@@](Cc3ccc(F)cc3)(C(=O)OC)[C@@H]21 | -17 | -13% | 43% | 6 | ? | 1%
COC(=O)[C@@]12CCCN1[C@H](c1ccc(-c3cccc(Cl)c3)c(OC)c1)[C@H]1C(=O)N(C)C(=O)[C@H]12 | -8 | 15µM* | . | 2 | 16µM* | .
COc1ccc(-c2[nH]c(-c3ccc(Cl)cc3)nc2SCC(=O)NCC2CCCO2)cc1 (configuration not stated) | . | 10µM* | . | -9 | 7.3µM* | .
COc1ccc(-c2coc3c(C(=O)NCC4CCOCC4)cccc23)c(C)c1 | -22 | 10µM* | . | -9 | 10µM* | .
O=C(NCc1ccc(F)cc1)C1CCN(C(=O)c2ccc(-n3ccc4ccccc43)s2)CC1 | . | 16µM* | . | 1 | 15µM* | .
O=C(Cn1nnnc1-c1ccccc1)N1CCCCC1 | . | . | . | 0 | . | .
COc1ccc2c(c1)cc(C(=O)Nc1ccc(F)cc1F)n2C | . | . | . | 4 | . | .
Cc1ccc(NC(=O)Nc2c(NC3CCCCC3)c3ccccc3oc2=O)cc1F | . | . | . | 1 | . | .
CN(C)c1ccc(-c2csc(C(C)(O)c3cccc(F)c3)n2)cc1 (configuration not stated) | -17 | 13µM* | . | -9 | 21µM* | .
